Records with an inconclusive call do not appear. Activity calls are given as the source filed them. The call rests on the fitted dose curve; in most records, active means well fitted inhibition curve with a large enough effect in the signal ratio in the repeat runs (not every such curve was filed as active); inconclusive means weak or mixed curves; inactive means flat fitted curve, though single readings scatter; the % refers to the signal ratio.
On the % scale 0 is the no-effect control and ±100 the full control effect; potency means the concentration at half of the fitted maximal effect.

For this assay, the target named is Progesterone receptor (Homo sapiens) (UniProt P06401). The experiment in a line: qHTS assay to identify small molecule antagonists of the progesterone receptor (PR) signaling pathway (AID 1346795). Particulars: PR-UAS-bla HEK293T, beta-lactamase FRET ratio, 16 h; series mostly up to 92.4 µM; activity change, negative = inhibition: at the top concentration. The text has this: National Center for Advancing Translational Sciences [NCATS]
Chain of Progesterone receptor (Homo sapiens) (P06401 whole entry, looked up): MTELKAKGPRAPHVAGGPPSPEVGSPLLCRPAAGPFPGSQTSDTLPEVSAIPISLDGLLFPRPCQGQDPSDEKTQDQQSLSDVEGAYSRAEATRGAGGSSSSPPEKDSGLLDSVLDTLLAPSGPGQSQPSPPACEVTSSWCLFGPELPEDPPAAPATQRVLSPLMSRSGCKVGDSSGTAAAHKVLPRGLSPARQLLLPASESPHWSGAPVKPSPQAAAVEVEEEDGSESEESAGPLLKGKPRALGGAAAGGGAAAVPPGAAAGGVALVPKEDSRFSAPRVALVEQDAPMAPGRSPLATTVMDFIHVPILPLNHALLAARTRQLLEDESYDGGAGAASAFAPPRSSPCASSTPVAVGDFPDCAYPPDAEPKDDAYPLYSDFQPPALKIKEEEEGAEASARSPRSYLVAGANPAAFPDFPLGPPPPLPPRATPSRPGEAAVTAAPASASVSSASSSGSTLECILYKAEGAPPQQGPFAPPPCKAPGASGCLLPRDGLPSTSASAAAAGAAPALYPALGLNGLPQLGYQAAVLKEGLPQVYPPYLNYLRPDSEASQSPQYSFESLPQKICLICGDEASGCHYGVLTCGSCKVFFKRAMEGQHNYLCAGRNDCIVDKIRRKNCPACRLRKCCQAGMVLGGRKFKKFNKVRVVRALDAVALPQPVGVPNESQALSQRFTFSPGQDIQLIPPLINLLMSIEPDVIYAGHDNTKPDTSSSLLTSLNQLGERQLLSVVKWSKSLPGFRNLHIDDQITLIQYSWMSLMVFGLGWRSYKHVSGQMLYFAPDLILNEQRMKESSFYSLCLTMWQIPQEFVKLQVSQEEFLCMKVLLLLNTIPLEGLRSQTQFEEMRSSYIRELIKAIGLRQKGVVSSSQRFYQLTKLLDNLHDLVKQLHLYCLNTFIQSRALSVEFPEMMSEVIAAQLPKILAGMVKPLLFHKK
NIH Chemical Genomics Center [NCGC]
U.S. Environmental Protection Agency [EPA]
National Institutes of Environmental Health Sciences [NIEHS]
National Toxicology Program [NTP]
U.S. Food and Drug Administration [FDA]
Progesterone receptor (PR), a nuclear hormone receptor, plays an important role in development, metabolic homeostasis and reproduction. […] Endocrine disrupting chemicals (EDCs) and their interactions with steroid hormone receptors like PR causes disruption of normal endocrine function. To identify the compounds that inhibit PR signaling, a PR-UAS-bla GripTite cell line i.e. PR-UAS-bla HEK293T (Invitrogen, Carlsbad, CA, USA) containing a beta-lactamase reporter gene under the control of an Upstream Activator Sequence (UAS) was used to screen Tox21 10K compound library.
Tox21 Assay Protocol Summary:
PR-UAS-bla HEK293T cells were dispensed at 3,000 cells/4 uL of assay medium containing 2% charcoal stripped FBS per well into black wall/clear-bottom 1536-well plates using a Multidrop Combi (ThermoFisher Scientific, Waltham, MA) dispenser. After the assay plates were incubated at a 37C and 5% CO2 for 6 hr, 23 nL of compounds dissolved in DMSO, positive controls or DMSO only was transferred to the assay plate by a Pintool station (Kalypsys, San Diego, CA), followed by addition of 1 uL (1nM as final concentration) of Promegestone (R5020) in assay medium using a BioRAPTR FRD (Flying Reagent Dispenser, Aurora Discovery, San Diego, CA). The plates were incubated at 37C and 5% CO2 for 16 hr. Then 1 uL of LiveBLAzer B/G FRET substrate was added using a FRD. After the plates were incubated at room temperature for 2 hours, fluorescence intensity was measured by an Envision plate reader (PerkinElmer, Shelton, CT).
(In qHTS, concentration-response curves come from the screen itself.)
For `CCCCCCCCCC(=O)N(C)C`, the “activity change, negative = inhibition” value was -3% (inactive).

Turning to `COc1cc(C=C2CCC/C(=C\c3ccc(O)c(OC)c3)C2=O)ccc1O`, the Potency was 6.68 µM (active). On the same count and under the same terms, the figure for `CC(C(O)c1ccccc1)N(C)CCOC(c1ccccc1)c1ccccc1` (stereo not given) is 23.7 µM (active). With `CCCCCCCC(=O)OCC`, the “activity change, negative = inhibition” value was 5.11% (inactive). For the compound `CC(=O)Oc1ccc(C2(c3ccc(OC(C)=O)cc3)C(=O)Nc3ccccc32)cc1`, the “activity change, negative = inhibition” value was -23.1% [at 42.5 µM] (inactive). Still for that read-out and setting: the figure for `CC1(C)C(=O)N(Br)C(=O)N1Br` is 4.04% (inactive).

For `CCC(C)c1ccccc1` (stereo not given), the “activity change, negative = inhibition” value was 0.722% (inactive). In the case of `CCOC(=O)[C@@](C)(N)Cc1ccc(O)c(O)c1`, the “activity change, negative = inhibition” value is -1.2% [at 42.5 µM] (inactive). The same measure, in the same setting: the result for `O=C(O)CCCCCCC(=O)O` reads 9.49% (inactive). Take `CC(COC(=O)c1ccccc1)OC(=O)c1ccccc1` (stereo not given): the “activity change, negative = inhibition” value is -17.6% (inactive). With `c1ccc(Nc2cccc3ccccc23)cc1`, the Potency is 13.9 µM (active). In the case of `NC(=O)c1ccccc1N`, the “activity change, negative = inhibition” value is 7.25% (inactive). Turning to `NC(=O)c1nc(-c2cccc(-c3cc(F)ccc3OCC(F)(F)C(F)(F)F)c2)n[nH]1`, the Potency was 34.4 µM (active). Turning to `CCN(CC)CCCN(c1ccccc1)C1Cc2ccccc2C1`, the “activity change, negative = inhibition” value was -27% [at 42.5 µM] (inactive). In the case of `CCCCCCCCCCCCCCCC`, the “activity change, negative = inhibition” value is 0.782% (inactive). In the case of `CCCCNc1c(C(=O)OCC)c(C)nc2c1cnn2CC`, the Potency was 26.6 µM (active). As for `O=CC1CC1`, the “activity change, negative = inhibition” value was -3.1% (inactive). Take `Cc1c(C)n(Cc2ccccc2)c2ccc(C(=O)OCCN(C)C)cc12`: the Potency was 26.6 µM (active).

`CC(=O)O[C@@H]1C[C@@H]2CC[C@@]1(C)C2(C)C`: the “activity change, negative = inhibition” value was -1.84% (inactive). For the compound `CC(=O)OC1CCCCC1`, the “activity change, negative = inhibition” value was 1.23% (inactive).

As for `O=S(=O)(O)c1cc(S(=O)(=O)O)c2ccc3c(S(=O)(=O)O)cc(S(=O)(=O)O)c4ccc1c2c43`, the activity change, negative = inhibition was 5.54% [at 18.9 µM] (inactive). Regarding `O=C1NC2CCCCN2C12CCN(CCCN1c3ccccc3CCc3ccc(Cl)cc31)CC2` (stereo not given), the Potency is 26.6 µM (active). `Cc1cn[nH]c1`: the “activity change, negative = inhibition” value is 11.4% [at 42.5 µM] (inactive). With `C(=C/c1ccccc1)/c1ccccc1`, the “activity change, negative = inhibition” value was 6.85% (inactive). Still for that read-out and setting: the result for `Clc1cc(Cl)c(-c2c(Cl)c(Cl)cc(Cl)c2Cl)cc1Cl` reads -0.384% [at 42.5 µM] (inactive). For `C/C=C/C=N/NC(=O)c1ccncc1`, the “activity change, negative = inhibition” value is -0.21% [at 42.5 µM] (inactive). Regarding `CC(C)=CCCC(C)CCOC(=O)C(C)C` (stereo not given), the “activity change, negative = inhibition” value was -0.458% (inactive). Regarding `O=Cc1ccc(F)cc1`, the “activity change, negative = inhibition” value is 11.1% (inactive). As to `CC1=C(/C=C/C(C)=C/C=C/C(C)=C\C=O)C(C)(C)CCC1`, the “activity change, negative = inhibition” value is -22.8% (inactive). Regarding `CC(C)(C)c1n[nH]c(=O)n(N)c1=O`, the “activity change, negative = inhibition” value is 4.29% (inactive). For `CCOCOCC`, the “activity change, negative = inhibition” value was 0.884% (inactive). Consider `OCCCS`, for which the “activity change, negative = inhibition” value is 0.114% (inactive).

As for `OCCCc1cccnc1`, the “activity change, negative = inhibition” value is 3.43% (inactive). Regarding `CC[N+](CC)(CC)Cc1ccccc1`, the “activity change, negative = inhibition” value was 3.08% (inactive). Consider `CCCCCCCC(OC)OC`, for which the “activity change, negative = inhibition” value is 0.608% [at 42.5 µM] (inactive). With `C[C@@]12C(=O)OC(=O)[C@]1(C)C1CCC2O1`, the Potency is 4.73 µM (active). For `C=CC/C=C/C/C=C/C/C=C/C`, the “activity change, negative = inhibition” value is 4.03% (inactive).

With `CNC(=S)NN`, the Potency was 8.63 µM (active). As to `Clc1ccc(C(Cn2ccnc2)OCc2c(Cl)cccc2Cl)c(Cl)c1` (stereo not given), the Potency is 4.22 µM (active). With `Nc1ncnc2c1ncn2[C@@H]1O[C@H](COP(=O)(O)O)[C@@H](O)[C@H]1O`, the “activity change, negative = inhibition” value was 9.02% [at 42.5 µM] (inactive).

The values are drawn from PubChem BioAssay (Tox21).
